The record followed here is PubChem BioAssay AID651871 (Sanford-Burnham Center for Chemical Genomics, 2012).

Each structure is given as a SMILES string.

The subject of this test is HL-1. The test is described as follows: protection of cardiomyocytes from stress damage, SAR follow-up, cell-based, panel, H9c2 and HL-1, ATP luminescence, set 2 (AID 651871).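 Further: cells exposed to stressor for 2 h before ATP readout; reference of the scale not given here.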 Conditions: H9c2/HL-1 cardiomyocytes, 2-deoxyglucose stress, with 2-deoxyglucose, run 6, at 79 µM (top of the series).
As to `COc1ccc2nc(-c3cc(OC)c(OC)c(OC)c3)cc(C(=O)NCC(=O)Nc3ccc(C(C)=O)cc3)c2c1`, the activity (protection/inhibition) turned out to be 61.1%.

As to `CCOC(=O)c1cccc(NC(=O)CNC(=O)c2cc(-c3cc(OC)c(OC)c(OC)c3)nc3ccccc23)c1`, the activity (protection/inhibition) worked out at 74.8%.

As for `COc1ccc2c(c1OC)C(=O)N1c3ccccc3C(=O)N(Cc3cccc(Cl)c3Cl)C21` (stereo not drawn), the activity (protection/inhibition) is -11.4%.
